# From PubChem BioAssay
# A number with no mark means an inactive call. The list shows a part of the results. Active and inactive are the calls of the source.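 The calls were made as follows, unless noted: active = inhibition above the hit cutoff computed for the primary STAT3 screen (cut at about 44% in these data); inactive = the rest.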
# Legend:
# [1] = potentiators of IFN-gamma STAT1 reporter activity – cell-based, HTS, luciferase reporter, confirmation (AID 1262;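 active = activation above a set limit carried over from the earlier primary STAT1 screen, cut at about 140% in these data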;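 also: simple ratio to median IFN-gamma plus DMSO wells so 0% means no light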); conditions: NIH 3T3 STAT1-luciferase reporter, IFN-gamma potentiation, luminescence; at 5.7 µM; stronger effect = higher value; 100% = IFN-gamma EC80 alone, no compound
# [2] = enhancement of NF-kB transcriptional signalling – cell-based, HEK293T, luciferase luminescence, TNF-alpha, counter-screen for STAT1 activator project (AID 1306;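 active = activation above the mean of solvent-only control wells plus 3 SD, set per campaign, cut at about 130% in these data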;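 also: TNF-alpha given at a submaximal dose yielding about 80% of full reporter signal; values are well signal over median control so 100% means no change and 0% no light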); conditions: HEK293T NF-kB luciferase reporter, TNF-alpha stimulated, at 5.7 µM, stronger effect = higher value, 100% = TNF-alpha with vehicle only
# [3] = biological target: Signal transducer and activator of transcription 3 (Homo sapiens) (UniProt P40763); experiment: enhancers of IL-6 STAT3 transcription – U3A cells, luciferase, luminescence, counter-screen for STAT1 activator project, confirmation (AID 1316;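 active = activation above the solvent-only control well mean plus 3 SD, set per plate batch, cut at about 110% in these data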;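 also: 0% = no luminescence and 100% = median IL-6 plus DMSO wells; higher means more STAT3 reporter activation so hits are non-selective activators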); conditions: U3A cells STAT3-luciferase reporter, IL-6, luminescence; at 5.7 µM; stronger effect = higher value; 100 = IL-6 alone, no compound effect; cells lack STAT1
# [4] = system: DAF-12 nuclear receptor (Heterodera glycines), GAL4-LBD fusion; experiment: hgDAF-12 GAL4 fusion reporter activation, retest – cell-based, luminescence, HEK293, GAL4-LBD fusion, confirmation (AID 743050;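 active = mean activation over triplicate wells above the hit cutoff derived from the earlier primary screen, cut at about 11% in these data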;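 also: 0% = DMSO low control and 100% = 2 mM sodium butyrate high control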); conditions: HEK293 GAL4-hgDAF12 luciferase reporter, agonist mode; at 6.8 µM; stronger effect = higher value; percent of butyrate response
# [5] = biological target: Oxysterols receptor LXR-beta (Homo sapiens) (UniProt P55055); experiment: nonspecific reporter activation via LXR – cell-based, luminescence, HEK293, H. glycines campaign, counter-screen for hgDAF-12 agonist project, confirmation (AID 743051;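 active = mean activation of the triplicate above a set limit carried over from the primary screen, none filed active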); conditions: HEK293 Gal4-LXR luciferase reporter, 24 h; at 6.8 µM; stronger effect = higher value
# Oxysterols receptor LXR-beta (Homo sapiens), sequence (P55055 whole entry, looked up, the tested form may be a part): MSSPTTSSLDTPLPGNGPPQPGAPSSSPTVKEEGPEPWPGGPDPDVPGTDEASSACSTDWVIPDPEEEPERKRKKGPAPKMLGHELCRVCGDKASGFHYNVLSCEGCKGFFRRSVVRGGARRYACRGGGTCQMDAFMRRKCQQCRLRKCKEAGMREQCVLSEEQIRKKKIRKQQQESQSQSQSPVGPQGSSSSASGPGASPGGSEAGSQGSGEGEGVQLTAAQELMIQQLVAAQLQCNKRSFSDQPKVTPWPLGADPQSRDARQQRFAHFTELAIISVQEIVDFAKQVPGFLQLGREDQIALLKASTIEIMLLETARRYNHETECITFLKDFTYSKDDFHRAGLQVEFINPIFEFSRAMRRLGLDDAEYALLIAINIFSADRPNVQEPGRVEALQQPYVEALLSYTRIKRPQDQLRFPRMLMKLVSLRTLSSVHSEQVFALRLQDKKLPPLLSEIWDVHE
# [6] = blockers of IL-6 STAT3 signaling – U3A cells, luciferase, luminescence, confirmation (AID 1265); conditions: IL-6 STAT3 luciferase reporter, at 5.7 µM, stronger effect = higher value, cell line lacks STAT1;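 also: 0% = IL-6 plus DMSO and 100% = IL-6 plus nifuroxazide control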
# [7] = inhibition of TNF-alpha-driven NF-kB transcription – cell-based, HEK293T, luciferase, TNF-alpha stimulus, counter-screen for STAT3 inhibitor project, confirmation (AID 1308;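 active = inhibition above the mean of solvent-only control wells plus 3 SD, cutoff set per campaign, cut at about 13% in these data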;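 also: 0% = TNF-alpha with DMSO and 100% = TNF-alpha with MG high control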); conditions: HEK293T NF-kB luciferase reporter, TNF-alpha induced; at 5.7 µM; stronger effect = higher value
# [8] = inhibition of STAT1-driven transcription – cell-based, NIH 3T3, luciferase luminescence, IFN-gamma, counter-screen for STAT3 inhibitor project, confirmation (AID 1317;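 active = inhibition above the mean plus 3 SD of solvent-only control wells, limit set per screening run, cut at about 16% in these data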;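 also: 0% = DMSO with IFN-gamma and 100% = nifuroxazide control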); conditions: NIH 3T3 STAT1-luciferase reporter, IFN-gamma induced, at 5.7 µM, stronger effect = higher value
# [9] = biological target: Neuropeptide Y receptor type 2 (Homo sapiens) (UniProt P49146); experiment: human Y2 receptor positive modulation or activation – cell-based, confirmation (AID 1539; in the data active = activation above about 33%); conditions: cell-based NPY-Y2 potentiator/agonist assay; at 3.6 µM; stronger effect = higher value
# Neuropeptide Y receptor type 2 (Homo sapiens), sequence (P49146 whole entry, looked up): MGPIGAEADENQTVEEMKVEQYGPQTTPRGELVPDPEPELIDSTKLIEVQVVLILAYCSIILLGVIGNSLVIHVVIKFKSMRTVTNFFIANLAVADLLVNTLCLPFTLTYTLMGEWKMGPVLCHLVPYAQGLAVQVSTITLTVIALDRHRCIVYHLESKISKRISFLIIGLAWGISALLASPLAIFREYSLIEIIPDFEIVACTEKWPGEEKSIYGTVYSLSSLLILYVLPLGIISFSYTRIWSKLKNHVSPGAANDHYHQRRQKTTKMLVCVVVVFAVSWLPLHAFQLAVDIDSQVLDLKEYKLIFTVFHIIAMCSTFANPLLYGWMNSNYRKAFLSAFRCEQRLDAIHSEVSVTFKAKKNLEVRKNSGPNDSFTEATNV
# [10] = biological target: Neuropeptide Y receptor type 1 (Homo sapiens) (UniProt P25929); experiment: human Y1 receptor positive modulation or activation – cell-based, fluorescence, counter-screen for NPY-Y2 potentiator project (AID 1651; in the data active = activation above about 45%;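 also: cells stimulated with submaximal NPY then isoproterenol with phosphodiesterase inhibitor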); conditions: Y1 HEK293-CNG cells, membrane potential fluorescence; at 3.6 µM; stronger effect = higher value
# Neuropeptide Y receptor type 1 (Homo sapiens), sequence (P25929 whole entry, looked up): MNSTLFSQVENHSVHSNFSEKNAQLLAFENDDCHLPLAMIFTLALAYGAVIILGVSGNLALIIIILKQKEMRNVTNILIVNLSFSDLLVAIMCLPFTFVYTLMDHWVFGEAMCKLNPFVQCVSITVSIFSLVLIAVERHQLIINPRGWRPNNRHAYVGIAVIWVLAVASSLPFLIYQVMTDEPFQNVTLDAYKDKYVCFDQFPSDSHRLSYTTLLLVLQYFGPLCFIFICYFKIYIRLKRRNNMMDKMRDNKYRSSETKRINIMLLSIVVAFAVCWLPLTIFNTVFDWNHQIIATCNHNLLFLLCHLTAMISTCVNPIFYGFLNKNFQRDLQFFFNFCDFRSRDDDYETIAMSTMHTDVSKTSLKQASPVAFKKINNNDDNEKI
# [11] = biological target: Neuropeptide Y receptor type 1 (Homo sapiens) (UniProt P25929); experiment: human Y1 receptor agonism, CNGC membrane potential – cell-based, fluorescence, selectivity assay for NPY-Y2 potentiator project (AID 1702;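 active = activation above the mean of DMSO-only control wells plus 3 SD, cut at about 18% in these data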;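 also: cells stimulated with 1 µM isoproterenol plus the PDE inhibitor Ro 20-1724; 0% = isoproterenol with DMSO and no NPY and 100% = 40 nM NPY; Y1 agonists lower the membrane potential dye signal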); conditions: HEK293 Y1-CNGC, at 3.6 µM, stronger effect = higher value
# [12] = blockers of isoproterenol-driven CNG channel signal – cell-based, HEK293-CNG parental, membrane potential fluorescence, counter-screen for NPY-Y2 potentiator project (AID 1703;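 active = inhibition above the control-well mean plus 3 SD of those wells, cut at about 22% in these data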;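 also: 0% = DMSO with isoproterenol and 100% = DMSO without isoproterenol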); conditions: isoproterenol cAMP, at 3.6 µM, stronger effect = higher value
# [13] = biological target: Neuropeptide Y receptor type 2 (Homo sapiens) (UniProt P49146); experiment: agonism at human Y2 receptor without NPY – cell-based, fluorescence, counter-screen for NPY-Y2 potentiator project (AID 1710;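 active = activation above the mean of solvent-only control wells plus 3 SD, cut at about 10% in these data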;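 also: cells stimulated by isoproterenol with no NPY added so direct agonism is tested; 0% = DMSO with isoproterenol alone and 100% = NPY at EC100 plus isoproterenol; agonism lowers probe fluorescence through less cAMP and CNG channel opening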); conditions: HEK293 Y2/CNGC cells, membrane potential fluorescence, agonist mode; at 3.6 µM; stronger effect = higher value
# [14] = suppression of KLF5 promoter-driven luciferase – DLD-1 cells, luminescence, confirmation (AID 1834;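 active = inhibition above a set limit taken from the earlier primary screen, cut at about 63% in these data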;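 also: 0% = DMSO wells and 100% = LY294002 at 200 µM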); conditions: DLD-1 KLF5 promoter firefly luciferase reporter, at 4 µM, stronger effect = higher value
# [15] = IEC-6 intestinal cell killing – luminescence, triplicate, cytotoxicity control for KLF5 inhibitor project (AID 1905; in the data active = inhibition above about 23%;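 also: cells exposed to compounds for 48 hours before viability read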); conditions: IEC-6 rat intestinal cells, viability luminescence; at 4 µM; stronger effect = higher value
# [16] = system: Fam108b (Abhd17b) serine hydrolase [Mus musculus]; experiment: inhibition of Fam108b (Abhd17b) hydrolase – biochemical, fluorescence polarization, triplicate, counter-screen for RBBP9 inhibitor project, confirmation (AID 1978;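 active = inhibition above a limit from the primary screen, the mean over all compounds plus 3 SD, cut at about 19% in these data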;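 also: 0% = median of active Fam108b wells and 100% = catalytically dead S170A mutant; inhibitors free the probe so polarization falls as inhibition rises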); conditions: recombinant Fam108b, FP-Rh probe fluorescence polarization; at 9.51 µM; stronger effect = higher value
# [17] = biological target: Protein phosphatase methylesterase 1 (Homo sapiens) (UniProt Q9Y570); experiment: human PME-1 methylesterase inhibition confirmation – biochemical, fluorescence polarization, FP-Rh probe, triplicate (AID 2171;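 active = inhibition above the hit cutoff set in the earlier primary screen, cut at about 27% in these data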;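 also: 0% = enzyme with DMSO and 100% = wells lacking PME-1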); conditions: recombinant PME-1, FP-Rh probe fluorescence polarization; at 5.9 µM; stronger effect = higher value
# Protein phosphatase methylesterase 1 (Homo sapiens), sequence (Q9Y570 whole entry, looked up): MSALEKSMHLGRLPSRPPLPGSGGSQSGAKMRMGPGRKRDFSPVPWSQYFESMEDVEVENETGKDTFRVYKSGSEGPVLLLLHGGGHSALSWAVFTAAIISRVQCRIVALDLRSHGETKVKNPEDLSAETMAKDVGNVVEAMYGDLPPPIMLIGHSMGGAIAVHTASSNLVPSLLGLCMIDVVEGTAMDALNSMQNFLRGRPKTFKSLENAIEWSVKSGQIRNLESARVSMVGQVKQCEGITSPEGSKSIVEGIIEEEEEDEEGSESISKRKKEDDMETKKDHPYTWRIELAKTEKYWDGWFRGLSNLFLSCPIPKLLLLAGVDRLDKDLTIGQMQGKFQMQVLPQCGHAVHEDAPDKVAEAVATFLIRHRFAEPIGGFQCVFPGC
# [18] = biological target: Photoreceptor-specific nuclear receptor (Homo sapiens) (UniProt Q9Y5X4); experiment: retest of NR2E3-NCOR disrupting agonists – cell-based, luminescence, CHO-S two-hybrid, confirmation (AID 624378;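 active = average inhibition above a cutoff equal to the mean inhibition of all tested compounds plus one SD, cut at about 70% in these data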;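 also: 0% = DMSO in NR2E3 cells and 100% = DMSO in cells lacking NR2E3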); conditions: CHO-S mammalian two-hybrid NR2E3-NCOR, luciferase luminescence; at 3.98 µM; stronger effect = higher value
# Photoreceptor-specific nuclear receptor (Homo sapiens), sequence (Q9Y5X4 whole entry, looked up): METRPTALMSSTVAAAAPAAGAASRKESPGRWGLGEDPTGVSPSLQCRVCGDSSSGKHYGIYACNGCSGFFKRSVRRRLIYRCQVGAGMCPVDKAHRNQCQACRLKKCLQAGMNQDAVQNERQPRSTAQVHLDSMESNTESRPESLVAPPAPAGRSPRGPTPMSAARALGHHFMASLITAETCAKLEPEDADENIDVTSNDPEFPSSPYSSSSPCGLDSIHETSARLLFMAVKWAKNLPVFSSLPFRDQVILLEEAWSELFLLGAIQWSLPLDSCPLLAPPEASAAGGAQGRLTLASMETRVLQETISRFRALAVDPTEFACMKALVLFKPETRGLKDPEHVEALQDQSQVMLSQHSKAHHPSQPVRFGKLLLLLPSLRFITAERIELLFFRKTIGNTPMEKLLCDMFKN
# [19] = reduced OD of V66 E. coli with T4 gene 2 phage – absorbance, RecBCD inhibitor project, confirmation (AID 651982;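 active = mean inhibition over triplicates exceeding the hit threshold derived in the original primary screen, cut at about 11% in these data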); conditions: E. coli V66 + T4 2- phage, growth OD; at 11.9 µM; stronger effect = higher value
# [20] = bacterial growth inhibition – absorbance, high throughput, counter-screen for RecBCD inhibitor project (AID 651983; in the data active = inhibition above about 20%;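 also: E. coli strain V66 grown with compound alone and no phage infection; 0% = bacteria with DMSO vehicle only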); conditions: E. coli viability, absorbance (OD) growth; at 11.9 µM; stronger effect = higher value
# [21] = reduced optical density, T4-challenged addAB+ bacteria – absorbance, E. coli V3065, T4 phage, counter-screen for RecBCD inhibitor project, confirmation (AID 651984;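 active = mean inhibition above the solvent-only control wells' mean plus 3 SD, cut at about 22% in these data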;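 also: higher means less bacterial growth from phage killing when AddAB is blocked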); conditions: E. coli expressing H. pylori AddAB + T4 phage, OD growth; at 11.9 µM; stronger effect = higher value; gene 2 mutant T4, recBCD-deleted host
# [22] = biological target: Nuclear receptor coactivator 3 (Homo sapiens) (UniProt Q9Y6Q9); experiment: NCOA3 GAL4-fusion reporter inhibition – cell-based, luminescence, quadruplicate, confirmation (AID 588792;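 active = mean inhibition over 43.08%, the solvent-only control mean plus 3 SD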;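 also: 0% = DMSO treated cells and 100% = gossypol at 36 µM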); conditions: HEK293 GAL4-SRC3 luciferase reporter, at 3.6 µM, stronger effect = higher value
# Nuclear receptor coactivator 3 (Homo sapiens), sequence (Q9Y6Q9 whole entry, looked up, the tested form may be a part): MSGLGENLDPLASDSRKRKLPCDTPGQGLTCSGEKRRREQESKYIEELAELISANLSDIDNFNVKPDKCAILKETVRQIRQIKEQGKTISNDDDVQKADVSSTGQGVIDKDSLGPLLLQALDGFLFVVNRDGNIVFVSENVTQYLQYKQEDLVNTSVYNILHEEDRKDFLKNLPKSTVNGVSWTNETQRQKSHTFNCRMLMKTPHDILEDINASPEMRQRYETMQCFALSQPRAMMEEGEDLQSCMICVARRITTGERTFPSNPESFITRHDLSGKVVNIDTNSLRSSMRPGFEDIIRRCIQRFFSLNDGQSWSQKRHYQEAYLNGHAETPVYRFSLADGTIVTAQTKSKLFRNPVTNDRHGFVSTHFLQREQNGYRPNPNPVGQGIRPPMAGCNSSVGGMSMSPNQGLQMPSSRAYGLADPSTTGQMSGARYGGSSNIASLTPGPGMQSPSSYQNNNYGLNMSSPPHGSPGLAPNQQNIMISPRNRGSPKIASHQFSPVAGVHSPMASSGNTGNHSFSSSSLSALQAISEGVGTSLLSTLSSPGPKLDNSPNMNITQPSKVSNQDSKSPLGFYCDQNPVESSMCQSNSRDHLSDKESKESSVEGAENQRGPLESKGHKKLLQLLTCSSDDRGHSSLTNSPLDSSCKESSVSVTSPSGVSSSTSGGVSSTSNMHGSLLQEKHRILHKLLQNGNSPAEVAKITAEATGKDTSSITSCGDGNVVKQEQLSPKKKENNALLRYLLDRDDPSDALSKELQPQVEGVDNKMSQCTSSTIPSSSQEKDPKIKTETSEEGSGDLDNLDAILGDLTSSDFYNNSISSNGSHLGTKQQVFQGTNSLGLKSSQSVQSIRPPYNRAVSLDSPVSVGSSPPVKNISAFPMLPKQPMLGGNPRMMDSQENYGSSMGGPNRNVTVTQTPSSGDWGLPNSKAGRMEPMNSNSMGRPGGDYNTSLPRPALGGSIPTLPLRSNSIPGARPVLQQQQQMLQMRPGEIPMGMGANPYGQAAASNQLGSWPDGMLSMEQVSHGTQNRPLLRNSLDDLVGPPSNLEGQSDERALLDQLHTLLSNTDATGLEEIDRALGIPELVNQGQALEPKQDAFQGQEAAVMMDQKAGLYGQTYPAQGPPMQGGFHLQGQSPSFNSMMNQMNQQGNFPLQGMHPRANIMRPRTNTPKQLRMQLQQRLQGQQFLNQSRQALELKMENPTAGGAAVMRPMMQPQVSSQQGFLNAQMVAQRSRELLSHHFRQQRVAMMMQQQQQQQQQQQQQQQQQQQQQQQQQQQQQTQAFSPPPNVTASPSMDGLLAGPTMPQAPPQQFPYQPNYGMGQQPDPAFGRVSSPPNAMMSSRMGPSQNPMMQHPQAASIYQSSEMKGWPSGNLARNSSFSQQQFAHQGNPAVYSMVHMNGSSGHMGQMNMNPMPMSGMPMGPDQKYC
# [23] = system: transactivating tegument protein VP16 (Human herpesvirus 1), Gal4-VP16 luciferase reporter; experiment: repression of VP16-driven luciferase reporter – cell-based, luminescence, high throughput, counter-screen for SRC3 inhibitor project (AID 588794; in the data active = inhibition above about 30%); conditions: mammalian cells, at 3.6 µM, stronger effect = higher value
# [24] = nonselective effects on VP16 transactivation – cell-based, luminescence, CHO-S, high throughput, counter-screen for NR2E3 agonist project, confirmation (AID 624379;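 active = mean inhibition above a cutoff equal to the average over all tested compounds plus one standard deviation, cut at about 70% in these data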;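 also: luciferase from a UAS reporter driven by GAL4-VP16 transactivation; 0% = DMSO with VP16-transfected cells and 100% = DMSO with cells lacking VP16; higher means less reporter light so more repression of VP16 activity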); conditions: CHO-S GAL4-VP16 luciferase reporter, at 3.98 µM, stronger effect = higher value
# [25] = StAR promoter reporter inhibitors, counter-screen for LRH-1 inverse agonist project, cell-based, luminescence, high throughput (AID 651611; in the data active = inhibition above about 28%); conditions: StAR promoter luciferase reporter counterscreen, at 3.6 µM, stronger effect = higher value
# [26] = biological target: Nuclear receptor subfamily 5 group A member 2 (Homo sapiens) (UniProt O00482); experiment: NR5A2 activity suppression in reporter cells – cell-based, luminescence, confirmation (AID 651613; in the data active = inhibition above about 42%;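 also: HEK293T cells co-transfected with LRH-1 and StAR promoter luciferase reporter; 0% = vehicle wells and 100% = parental cells lacking receptor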); conditions: cell-based LRH-1 luciferase reporter, inverse agonism; at 3.6 µM; stronger effect = higher value
# Nuclear receptor subfamily 5 group A member 2 (Homo sapiens), sequence (O00482 whole entry, looked up): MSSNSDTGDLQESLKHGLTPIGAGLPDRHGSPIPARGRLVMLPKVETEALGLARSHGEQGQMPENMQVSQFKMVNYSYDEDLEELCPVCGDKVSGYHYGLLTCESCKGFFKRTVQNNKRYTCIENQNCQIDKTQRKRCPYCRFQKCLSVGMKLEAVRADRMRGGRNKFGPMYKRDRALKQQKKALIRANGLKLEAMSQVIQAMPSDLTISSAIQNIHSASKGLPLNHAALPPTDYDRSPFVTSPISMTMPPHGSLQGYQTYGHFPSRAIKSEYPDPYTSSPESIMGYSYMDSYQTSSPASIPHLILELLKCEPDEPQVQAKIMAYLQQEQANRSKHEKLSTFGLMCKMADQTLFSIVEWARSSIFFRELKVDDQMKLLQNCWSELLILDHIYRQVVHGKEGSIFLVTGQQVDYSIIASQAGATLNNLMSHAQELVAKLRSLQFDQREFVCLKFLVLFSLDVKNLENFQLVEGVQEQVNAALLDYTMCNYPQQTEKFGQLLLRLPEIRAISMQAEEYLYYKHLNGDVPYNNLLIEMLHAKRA
# [27] = biological target: Steroidogenic factor 1 (Homo sapiens) (UniProt Q13285); experiment: inverse agonism at SF1 nuclear receptor – cell-based, luminescence, high throughput, counter-screen for LRH-1 inverse agonist project (AID 651614; in the data active = inhibition above about 44%;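 also: cells cotransfected with StAR promoter reporter and SF1 expression vector; 0% = vehicle on cells with receptor and 100% = vehicle on cells lacking receptor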); conditions: cell-based SF1 luciferase reporter, at 3.6 µM, stronger effect = higher value
# Steroidogenic factor 1 (Homo sapiens), sequence (Q13285 whole entry, looked up, the tested form may be a part): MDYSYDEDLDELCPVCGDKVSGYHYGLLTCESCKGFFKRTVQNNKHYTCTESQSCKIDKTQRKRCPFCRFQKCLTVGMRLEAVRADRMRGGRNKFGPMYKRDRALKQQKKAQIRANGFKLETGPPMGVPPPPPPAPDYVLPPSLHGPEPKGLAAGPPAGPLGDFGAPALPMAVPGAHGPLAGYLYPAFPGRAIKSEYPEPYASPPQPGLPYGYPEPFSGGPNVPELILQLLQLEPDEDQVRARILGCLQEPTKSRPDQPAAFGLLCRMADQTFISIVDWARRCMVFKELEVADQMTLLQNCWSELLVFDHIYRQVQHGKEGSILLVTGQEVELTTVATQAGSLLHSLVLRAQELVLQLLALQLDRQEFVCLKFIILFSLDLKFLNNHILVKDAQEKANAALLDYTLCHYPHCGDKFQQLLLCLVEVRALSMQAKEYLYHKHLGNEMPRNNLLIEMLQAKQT
# [28] = compounds suppressing VP16-driven luciferase signal – cell-based, luminescence, high throughput, counter-screen for LRH-1 inverse agonist project (AID 651615; in the data active = inhibition above about 33%); conditions: Gal4-VP16 luciferase reporter cells, at 3.6 µM, stronger effect = higher value
smiles,measurement,setting,value
COc1cc(/C=N/O)ccc1OCc1ccc([N+](=O)[O-])cc1,activation (% of control),[1],234% (active)
same,activation (% of control),[2],131%
same,activation (% of control),[3],123% (active)
same,activation,[4],15.5% (active)
same,activation,[5],0.71%
Cc1ccc2nc(-c3ccc(NC(=O)c4cccnc4)cc3)oc2c1,inhibition,[6],31.7%
same,inhibition,[7],-25.2%
same,inhibition,[8],-38.3%
Cn1c(SCC(=O)N2CCCc3ccccc32)nc2ccccc2c1=O,inhibition,[6],49.3% (active)
same,inhibition,[7],13.7% (active)
same,inhibition,[8],22.5% (active)
COc1ccc(C2Nc3ccccc3C(=O)N2c2ccc(Cl)cc2)cc1Cn1cc([N+](=O)[O-])cn1 (stereo not given),activation (% of control),[1],151% (active)
same,activation (% of control),[2],112%
same,activation (% of control),[3],120% (active)
same,activation,[4],10.6% (active)
same,activation,[5],0.5%
CC(=O)c1sc(N/N=C/c2ccc(C(C)C)cc2)nc1C,activation (% of control),[1],187% (active)
same,activation (% of control),[2],133% (active)
same,activation (% of control),[3],110%
same,activation,[4],11.8% (active)
same,activation,[5],0.5%
OCCn1c(-c2ccccc2)csc1=Nc1ccccc1,inhibition,[6],14%
same,inhibition,[7],-12%
same,inhibition,[8],-20.1%
CC(C)C[C@@H](N)c1nnc(SCC(=O)c2ccc(Cl)cc2)o1,inhibition,[6],36.7%
same,inhibition,[7],10.9%
same,inhibition,[8],9.47%
COc1cccc(/C=C/c2ccc3ccccc3n2)c1OC(C)=O,inhibition,[6],25.2%
same,inhibition,[7],32.1% (active)
same,inhibition,[8],-9.23%
Cc1ccc(-c2cn3cc([N+](=O)[O-])ccc3n2)cc1,inhibition,[6],60.3% (active)
same,inhibition,[7],-3.2%
same,inhibition,[8],-77%
Cc1ccc(-n2ncc3c(N4CCN(c5ccc(F)cc5)CC4)ncnc32)c(C)c1,inhibition,[6],46.6% (active)
same,inhibition,[7],22.4% (active)
same,inhibition,[8],14.9%
CCOc1cccc(/C=C/c2ccc3ccccc3n2)c1OC(C)=O,inhibition,[6],-2.03%
same,inhibition,[7],-34.1%
same,inhibition,[8],-15.3%
Cc1nn(-c2ccc([N+](=O)[O-])cc2)c(N)c1-c1ccccc1,activation (% of control),[1],207% (active)
same,activation (% of control),[2],145% (active)
same,activation (% of control),[3],126% (active)
same,activation,[4],16.4% (active)
same,activation,[5],0.83%
N#Cc1nc(COc2ccc(-c3ccccc3)cc2)oc1NCc1cccnc1,inhibition,[6],35.1%
same,inhibition,[7],2.23%
same,inhibition,[8],12.9%
Oc1c(Cl)cc(Cl)c(Cl)c1Cc1c(O)c(Cl)cc(Cl)c1Cl,inhibition,[6],46.3% (active)
same,inhibition,[7],20.9% (active)
same,inhibition,[8],41% (active)
same,activation,[9],24.1%
same,activation,[10],3.71%
same,activation,[11],14.9%
same,inhibition,[12],15.6%
same,activation,[13],24.1% (active)
same,inhibition,[14],88% (active)
same,inhibition,[15],31.1% (active)
same,inhibition,[16],47.1% (active)
same,inhibition,[17],10.2%
same,inhibition,[18],98.9% (active)
same,inhibition,[19],11.6% (active)
same,inhibition,[20],11.5%
same,inhibition,[21],2.09%
O=c1c2c(nc3n1CCCCC3)sc1c(O)cccc12,inhibition,[6],45.2% (active)
same,inhibition,[7],-0.37%
same,inhibition,[8],3.33%
COc1cc(N=Cc2c(O)[nH]c3ccccc23)cc(OC)c1OC,inhibition,[6],49.1% (active)
same,inhibition,[7],27% (active)
same,inhibition,[8],-12%
same,inhibition,[14],76.8% (active)
same,inhibition,[15],19.1%
same,inhibition,[22],28.2%
same,inhibition,[23],1.5%
same,inhibition,[18],73.8% (active)
same,inhibition,[24],58.7%
same,inhibition,[25],61.7% (active)
same,inhibition,[26],54.4% (active)
same,inhibition,[27],69.2% (active)
same,inhibition,[28],25.2%
C=CC[n+]1c(-c2ccc(C)cc2)csc1NNC(=O)Nc1ccccc1,inhibition,[6],51.1% (active)
same,inhibition,[7],18.4% (active)
same,inhibition,[8],16.9% (active)
CC(C)(C)C(=O)c1cnc(Nc2ccccc2)s1,activation (% of control),[1],164% (active)
same,activation (% of control),[2],121%
same,activation (% of control),[3],105%
same,activation,[4],13.6% (active)
same,activation,[5],0.48%
Cc1nc(-c2ccc(NC(=O)c3cccs3)cc2)cs1,inhibition,[6],27.5%
same,inhibition,[7],-26.7%
same,inhibition,[8],-111%
O=C1NC(Nc2nc3ccccc3s2)(C(F)(F)F)C(=O)N1C1CCCCC1 (stereo not given),inhibition,[6],51.1% (active)
same,inhibition,[7],21.2% (active)
same,inhibition,[8],-9.63%
COc1ccc(NS(=O)(=O)c2ccc(NC(C)=O)cc2)cc1OC,inhibition,[6],26.4%
same,inhibition,[7],5.93%
same,inhibition,[8],17.1% (active)
c1ccc(-c2noc(-c3cccs3)n2)nc1,inhibition,[6],27.6%
same,inhibition,[7],-12.9%
same,inhibition,[8],-54.9%
Cc1ccc2nc(-c3ccc(NC(=O)CN(C)S(=O)(=O)c4ccccc4)cc3)sc2c1,inhibition,[6],20.1%
same,inhibition,[7],-18.5%
same,inhibition,[8],-90.5%
O=C(Nc1ccc(-c2nnc(-c3ccccc3)o2)cc1)C1CCCO1 (stereo not given),activation (% of control),[1],207% (active)
same,activation (% of control),[2],122%
same,activation (% of control),[3],123% (active)
same,activation,[4],15.9% (active)
same,activation,[5],0.9%
CCSc1nnc(NC(=O)c2ccc(C)cc2)s1,inhibition,[6],21.2%
same,inhibition,[7],-24.2%
same,inhibition,[8],-63%
same,activation,[9],-4.89%
same,activation,[10],-0.65%
same,activation,[11],-1.02%
same,inhibition,[12],-0.46%
same,activation,[13],-10.9%
same,activation,[4],17.3% (active)
same,activation,[5],0.93%
O=C(Nc1cccnc1)c1noc2c1CCCCC2,inhibition,[6],16.7%
same,inhibition,[7],-24.9%
same,inhibition,[8],-46.6%
